What all share (assay): DAPPL (digital affinity profiling via proximity ligation, sequencing); 10 mM Tris-HCl pH 7.5, 50 mM NaCl, 1 mM DTT, 4% glycerol, room temperature, 30 min; GST-TFs on glutathione beads, 16-mer random dsDNA library, 0.1% formaldehyde crosslink after washing; high values mean tight binding
One test addresses T1, FEV (Homo sapiens, UniProt Q99581 1-238).
T1 sequence: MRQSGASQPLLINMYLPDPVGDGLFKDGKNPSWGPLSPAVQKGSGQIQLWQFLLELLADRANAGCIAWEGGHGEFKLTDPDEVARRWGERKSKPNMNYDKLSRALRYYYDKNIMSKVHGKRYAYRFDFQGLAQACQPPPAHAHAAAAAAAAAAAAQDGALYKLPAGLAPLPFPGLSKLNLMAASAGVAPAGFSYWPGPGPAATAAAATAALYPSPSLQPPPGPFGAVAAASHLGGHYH
As to conditions: protein: recombinant; tags: N-terminal GST; dsDNA, one strand shown. Put shortly:
(§1)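 Human transcription factors carrying a GST fusion were produced in yeast, bound to glutathione beads, tagged with DNA barcodes and pooled together with a tag-only sample. Each pool was held with 200 nmole of a random double-stranded 16-mer DNA library in Tris/NaCl/DTT/glycerol buffer for 30 min at room temperature, then washed, crosslinked in 0.1% formaldehyde, proximity-ligated with BsaI/T4 ligase (1 h, 37 °C), PCR-amplified and sequenced on an Illumina NextSeq500. Binding signal is the read frequency of each hexamer for a given factor divided by its frequency in the tag-only sample.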

The target of a further test is ETV5 (Homo sapiens, UniProt P41161 1-510). The settings on record: protein: recombinant; tags: N-terminal GST; dsDNA, one strand shown. Put shortly: as §1
ETV5, sequence (P41161 whole entry): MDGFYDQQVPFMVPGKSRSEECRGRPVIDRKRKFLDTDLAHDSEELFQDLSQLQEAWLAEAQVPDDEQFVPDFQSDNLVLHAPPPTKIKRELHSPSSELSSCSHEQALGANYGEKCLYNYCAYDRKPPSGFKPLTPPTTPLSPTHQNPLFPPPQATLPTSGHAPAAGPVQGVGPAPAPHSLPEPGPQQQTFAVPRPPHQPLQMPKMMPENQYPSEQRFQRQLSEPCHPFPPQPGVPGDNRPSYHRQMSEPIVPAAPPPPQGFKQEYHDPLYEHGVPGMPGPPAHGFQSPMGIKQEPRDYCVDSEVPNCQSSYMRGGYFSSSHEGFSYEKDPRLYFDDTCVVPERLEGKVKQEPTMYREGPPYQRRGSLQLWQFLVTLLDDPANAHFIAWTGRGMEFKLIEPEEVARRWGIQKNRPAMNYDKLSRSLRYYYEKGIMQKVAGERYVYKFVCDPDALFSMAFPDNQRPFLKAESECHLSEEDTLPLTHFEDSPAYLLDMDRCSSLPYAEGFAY
The next test addresses HSF1 (Homo sapiens, UniProt Q00613 1-529). As to conditions: protein: recombinant; tags: N-terminal GST; chain copies: 3; dsDNA, one strand shown. The procedure, abridged:
as §1

In the next test the target is T2, SPIC (Homo sapiens, UniProt Q8N5J4 1-248).
T2 sequence: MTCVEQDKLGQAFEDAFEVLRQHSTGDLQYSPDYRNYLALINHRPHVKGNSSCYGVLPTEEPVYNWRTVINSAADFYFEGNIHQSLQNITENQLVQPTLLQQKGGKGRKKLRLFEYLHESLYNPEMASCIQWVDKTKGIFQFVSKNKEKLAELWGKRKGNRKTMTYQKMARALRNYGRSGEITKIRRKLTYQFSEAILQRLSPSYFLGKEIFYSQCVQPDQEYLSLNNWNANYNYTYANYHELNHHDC
As to conditions: protein: recombinant; tags: N-terminal GST; dsDNA, one strand shown. The procedure, abridged:
as §1

Another test concerns the target ELF4 (Homo sapiens, UniProt Q99607 1-663). The settings on record: protein: recombinant; tags: N-terminal GST; dsDNA, one strand shown. Put shortly: as §1
The next test has as its target T3, ELK4 (Homo sapiens, UniProt P28324-2 1-405).
T3 sequence: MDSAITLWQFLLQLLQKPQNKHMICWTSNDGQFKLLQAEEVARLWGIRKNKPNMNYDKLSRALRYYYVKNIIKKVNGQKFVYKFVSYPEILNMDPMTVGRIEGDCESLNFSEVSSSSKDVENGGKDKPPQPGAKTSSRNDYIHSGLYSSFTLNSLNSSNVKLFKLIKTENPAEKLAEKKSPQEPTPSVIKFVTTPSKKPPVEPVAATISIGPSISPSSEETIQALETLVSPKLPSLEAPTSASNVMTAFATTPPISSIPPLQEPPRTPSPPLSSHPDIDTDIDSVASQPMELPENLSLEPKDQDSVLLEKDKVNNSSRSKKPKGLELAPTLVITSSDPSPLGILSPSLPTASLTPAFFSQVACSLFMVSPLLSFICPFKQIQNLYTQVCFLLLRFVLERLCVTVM
The settings on record: protein: recombinant; tags: N-terminal GST; dsDNA, one strand shown. The procedure, abridged: as §1

The target in the next test is T4, ETV2 (Homo sapiens, UniProt O00321 1-342).
T4 sequence: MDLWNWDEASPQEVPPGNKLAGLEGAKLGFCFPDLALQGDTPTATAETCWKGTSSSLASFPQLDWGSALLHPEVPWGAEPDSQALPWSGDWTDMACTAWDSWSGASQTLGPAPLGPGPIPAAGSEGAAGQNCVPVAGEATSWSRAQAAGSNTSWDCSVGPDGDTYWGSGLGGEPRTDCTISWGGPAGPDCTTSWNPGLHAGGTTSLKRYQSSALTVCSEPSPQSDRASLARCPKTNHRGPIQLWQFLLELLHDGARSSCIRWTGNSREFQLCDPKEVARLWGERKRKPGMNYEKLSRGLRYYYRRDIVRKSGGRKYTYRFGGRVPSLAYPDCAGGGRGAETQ
As to conditions: protein: recombinant; tags: N-terminal GST; dsDNA, one strand shown. The procedure, abridged:
as §1

For the next test, the target named is T5, ELF3 (Homo sapiens, UniProt P78545 1-371).
T5 sequence: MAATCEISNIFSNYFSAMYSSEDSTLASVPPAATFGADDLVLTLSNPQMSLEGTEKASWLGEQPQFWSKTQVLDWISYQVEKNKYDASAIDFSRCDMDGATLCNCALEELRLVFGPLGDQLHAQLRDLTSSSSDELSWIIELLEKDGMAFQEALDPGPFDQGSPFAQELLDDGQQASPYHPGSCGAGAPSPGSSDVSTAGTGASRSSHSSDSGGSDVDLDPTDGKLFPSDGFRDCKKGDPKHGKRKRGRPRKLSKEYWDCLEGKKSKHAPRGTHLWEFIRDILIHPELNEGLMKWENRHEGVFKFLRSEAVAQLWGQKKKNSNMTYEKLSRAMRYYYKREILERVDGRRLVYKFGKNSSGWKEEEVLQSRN
As to conditions: protein: recombinant; tags: N-terminal GST; dsDNA, one strand shown. Put shortly:
as §1

For the next test, the target named is CRX (Homo sapiens, UniProt O43186 1-299). The settings on record: protein: recombinant; tags: N-terminal GST; dsDNA, one strand shown. Put shortly:
as §1

The target in another test is ETV1 (Homo sapiens, UniProt P50549 1-477). As to conditions: protein: recombinant; tags: N-terminal GST; dsDNA, one strand shown. The procedure, abridged:
as §1

The target of the next test is T6, ERF (Homo sapiens, UniProt P50548 1-548).
T6 sequence: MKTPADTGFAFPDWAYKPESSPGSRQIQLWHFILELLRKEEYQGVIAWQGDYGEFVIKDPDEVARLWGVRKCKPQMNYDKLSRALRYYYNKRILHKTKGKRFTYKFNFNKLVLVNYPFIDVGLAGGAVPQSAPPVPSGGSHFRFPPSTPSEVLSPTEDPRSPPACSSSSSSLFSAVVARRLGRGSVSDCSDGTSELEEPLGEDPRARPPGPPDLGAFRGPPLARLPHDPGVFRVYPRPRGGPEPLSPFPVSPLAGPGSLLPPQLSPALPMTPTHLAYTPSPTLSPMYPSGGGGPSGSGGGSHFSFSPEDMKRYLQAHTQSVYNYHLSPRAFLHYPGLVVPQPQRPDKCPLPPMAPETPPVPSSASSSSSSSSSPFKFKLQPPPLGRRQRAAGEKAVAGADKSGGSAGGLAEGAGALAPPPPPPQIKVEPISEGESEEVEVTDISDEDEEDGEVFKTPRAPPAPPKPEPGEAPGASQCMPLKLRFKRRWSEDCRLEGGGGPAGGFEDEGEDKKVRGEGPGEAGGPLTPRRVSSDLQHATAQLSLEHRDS
The settings on record: protein: recombinant; tags: N-terminal GST; dsDNA, one strand shown. The procedure, abridged: as §1

Another test deals with T7, ETV3L (Homo sapiens, UniProt Q6ZN32 1-361).
T7 sequence: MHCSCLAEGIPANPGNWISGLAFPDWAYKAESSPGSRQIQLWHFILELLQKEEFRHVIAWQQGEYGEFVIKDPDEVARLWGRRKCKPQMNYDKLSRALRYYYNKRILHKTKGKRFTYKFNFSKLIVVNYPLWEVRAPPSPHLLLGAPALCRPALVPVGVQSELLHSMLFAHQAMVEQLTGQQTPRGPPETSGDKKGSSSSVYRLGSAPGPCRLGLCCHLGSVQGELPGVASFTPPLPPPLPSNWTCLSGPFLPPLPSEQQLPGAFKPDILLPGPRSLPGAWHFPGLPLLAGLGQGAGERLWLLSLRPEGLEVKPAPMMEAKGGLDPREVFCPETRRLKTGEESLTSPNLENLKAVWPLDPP
The settings on record: protein: recombinant; tags: N-terminal GST; dsDNA, one strand shown. Put shortly:
as §1

The next test has as its target T8, ETS2 (Homo sapiens, UniProt P15036 1-469).
T8 sequence: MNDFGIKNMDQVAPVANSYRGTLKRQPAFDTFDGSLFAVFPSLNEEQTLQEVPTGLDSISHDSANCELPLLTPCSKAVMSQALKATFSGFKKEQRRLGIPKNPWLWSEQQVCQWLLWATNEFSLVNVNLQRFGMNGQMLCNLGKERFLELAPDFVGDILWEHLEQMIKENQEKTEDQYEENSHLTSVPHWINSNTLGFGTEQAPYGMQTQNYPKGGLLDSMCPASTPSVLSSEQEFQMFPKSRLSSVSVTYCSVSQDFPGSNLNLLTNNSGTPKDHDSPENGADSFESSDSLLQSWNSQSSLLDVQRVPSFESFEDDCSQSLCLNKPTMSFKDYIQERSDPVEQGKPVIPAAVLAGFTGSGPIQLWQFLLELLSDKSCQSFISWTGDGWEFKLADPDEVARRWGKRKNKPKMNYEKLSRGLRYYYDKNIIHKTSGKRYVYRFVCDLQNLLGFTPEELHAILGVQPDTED
As to conditions: protein: recombinant; tags: N-terminal GST; dsDNA, one strand shown. The procedure, abridged:
as §1

Another test addresses T9, SPDEF (Homo sapiens, UniProt O95238 1-335).
T9 sequence: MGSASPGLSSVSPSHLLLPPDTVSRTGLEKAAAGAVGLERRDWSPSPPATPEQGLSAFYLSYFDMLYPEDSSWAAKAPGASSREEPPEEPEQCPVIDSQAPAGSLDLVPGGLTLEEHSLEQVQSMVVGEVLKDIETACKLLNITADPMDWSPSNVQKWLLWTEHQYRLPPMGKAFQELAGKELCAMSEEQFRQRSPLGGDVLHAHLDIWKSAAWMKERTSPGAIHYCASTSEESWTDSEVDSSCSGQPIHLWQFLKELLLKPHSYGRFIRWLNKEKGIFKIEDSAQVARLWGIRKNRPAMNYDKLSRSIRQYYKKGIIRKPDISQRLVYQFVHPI
The settings on record: protein: recombinant; tags: N-terminal GST; dsDNA, one strand shown. Put shortly:
as §1

For the next test, the target named is T10, ETV7 (Homo sapiens, UniProt Q9Y603 1-341).
T10 sequence: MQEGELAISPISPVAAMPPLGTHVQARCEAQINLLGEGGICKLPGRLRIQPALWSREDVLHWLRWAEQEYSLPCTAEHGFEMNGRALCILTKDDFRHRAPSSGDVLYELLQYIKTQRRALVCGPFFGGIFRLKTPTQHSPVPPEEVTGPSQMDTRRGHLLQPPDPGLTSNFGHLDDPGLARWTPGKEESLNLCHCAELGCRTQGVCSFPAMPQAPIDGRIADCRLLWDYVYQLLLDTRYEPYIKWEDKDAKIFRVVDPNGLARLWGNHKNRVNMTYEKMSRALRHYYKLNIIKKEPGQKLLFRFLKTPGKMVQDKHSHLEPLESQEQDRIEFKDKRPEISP
As to conditions: protein: recombinant; tags: N-terminal GST; dsDNA, one strand shown. The procedure, abridged:
as §1

In the next test the target is T11, ELF5 (Homo sapiens, UniProt Q9UKW6-2 1-255).
T11 sequence: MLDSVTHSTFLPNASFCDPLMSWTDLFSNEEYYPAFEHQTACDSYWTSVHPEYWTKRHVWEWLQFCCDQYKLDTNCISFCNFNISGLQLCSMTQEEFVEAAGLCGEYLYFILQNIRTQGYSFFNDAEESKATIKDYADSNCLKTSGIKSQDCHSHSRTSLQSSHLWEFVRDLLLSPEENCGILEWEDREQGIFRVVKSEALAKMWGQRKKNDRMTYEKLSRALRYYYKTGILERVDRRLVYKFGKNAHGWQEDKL
The settings on record: protein: recombinant; tags: N-terminal GST; dsDNA, one strand shown. The procedure, abridged: as §1

For a further test, the target named is T12, ETV3 (Homo sapiens, UniProt P41162-2 1-143).
T12 sequence: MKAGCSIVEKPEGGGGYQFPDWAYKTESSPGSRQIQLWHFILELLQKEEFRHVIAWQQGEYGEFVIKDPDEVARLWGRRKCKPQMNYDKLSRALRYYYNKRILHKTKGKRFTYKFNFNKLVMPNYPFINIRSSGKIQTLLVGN
The settings on record: protein: recombinant; tags: N-terminal GST; dsDNA, one strand shown. Put shortly:
as §1

Another test deals with ETV6 (Homo sapiens, UniProt P41212 1-452). As to conditions: protein: recombinant; tags: N-terminal GST; dsDNA, one strand shown. The procedure, abridged:
as §1

ELF4, sequence (Q99607 whole entry): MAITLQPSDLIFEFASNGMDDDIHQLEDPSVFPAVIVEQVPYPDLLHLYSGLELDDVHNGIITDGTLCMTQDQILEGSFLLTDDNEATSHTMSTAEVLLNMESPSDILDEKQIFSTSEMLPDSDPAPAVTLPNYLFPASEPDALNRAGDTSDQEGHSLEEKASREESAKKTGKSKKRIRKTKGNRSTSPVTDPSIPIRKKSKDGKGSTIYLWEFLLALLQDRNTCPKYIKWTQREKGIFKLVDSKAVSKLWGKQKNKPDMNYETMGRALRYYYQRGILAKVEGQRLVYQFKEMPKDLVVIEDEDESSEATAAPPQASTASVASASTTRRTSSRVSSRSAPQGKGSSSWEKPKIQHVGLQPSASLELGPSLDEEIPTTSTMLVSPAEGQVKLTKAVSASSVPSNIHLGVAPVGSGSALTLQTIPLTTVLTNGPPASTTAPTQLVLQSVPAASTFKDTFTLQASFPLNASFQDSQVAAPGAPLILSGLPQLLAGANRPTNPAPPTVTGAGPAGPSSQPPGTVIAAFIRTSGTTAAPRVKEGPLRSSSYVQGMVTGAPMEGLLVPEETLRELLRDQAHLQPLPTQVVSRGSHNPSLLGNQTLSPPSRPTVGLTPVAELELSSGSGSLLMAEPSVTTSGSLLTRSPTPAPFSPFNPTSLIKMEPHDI
CRX, sequence (O43186 whole entry): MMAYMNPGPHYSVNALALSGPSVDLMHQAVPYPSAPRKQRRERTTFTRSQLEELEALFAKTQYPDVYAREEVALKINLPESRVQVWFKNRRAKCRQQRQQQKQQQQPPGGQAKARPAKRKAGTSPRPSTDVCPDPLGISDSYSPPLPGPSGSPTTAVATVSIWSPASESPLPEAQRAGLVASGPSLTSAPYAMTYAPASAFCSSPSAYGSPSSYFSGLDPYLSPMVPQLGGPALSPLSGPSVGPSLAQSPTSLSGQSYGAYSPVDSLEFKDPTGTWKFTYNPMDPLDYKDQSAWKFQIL
ETV1, sequence (P50549 whole entry): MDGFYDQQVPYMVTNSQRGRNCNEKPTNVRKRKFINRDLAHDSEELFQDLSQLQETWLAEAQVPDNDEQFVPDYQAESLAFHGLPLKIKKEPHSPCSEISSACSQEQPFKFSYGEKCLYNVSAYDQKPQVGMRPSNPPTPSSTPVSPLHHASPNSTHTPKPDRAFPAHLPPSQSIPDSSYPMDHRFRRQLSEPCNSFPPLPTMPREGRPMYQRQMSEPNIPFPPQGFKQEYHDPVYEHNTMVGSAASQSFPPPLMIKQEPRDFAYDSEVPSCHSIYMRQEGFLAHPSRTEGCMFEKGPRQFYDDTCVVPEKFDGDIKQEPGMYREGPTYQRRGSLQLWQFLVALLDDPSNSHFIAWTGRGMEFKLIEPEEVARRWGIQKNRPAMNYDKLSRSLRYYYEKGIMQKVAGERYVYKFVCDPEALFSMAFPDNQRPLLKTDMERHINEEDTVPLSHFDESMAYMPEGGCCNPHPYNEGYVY
HSF1, sequence (Q00613 whole entry): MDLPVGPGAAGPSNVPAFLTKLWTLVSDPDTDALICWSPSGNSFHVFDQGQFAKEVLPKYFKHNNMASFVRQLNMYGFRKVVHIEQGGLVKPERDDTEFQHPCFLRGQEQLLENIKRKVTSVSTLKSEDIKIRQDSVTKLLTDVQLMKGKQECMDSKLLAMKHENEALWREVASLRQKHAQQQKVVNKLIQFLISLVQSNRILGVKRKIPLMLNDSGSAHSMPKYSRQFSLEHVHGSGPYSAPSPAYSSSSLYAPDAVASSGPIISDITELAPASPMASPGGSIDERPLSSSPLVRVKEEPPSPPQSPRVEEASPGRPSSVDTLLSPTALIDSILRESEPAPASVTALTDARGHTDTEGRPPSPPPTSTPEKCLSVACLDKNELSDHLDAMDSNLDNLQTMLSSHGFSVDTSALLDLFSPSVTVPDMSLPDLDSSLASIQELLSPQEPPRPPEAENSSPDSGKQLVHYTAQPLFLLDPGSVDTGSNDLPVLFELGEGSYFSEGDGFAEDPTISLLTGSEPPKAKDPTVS
ETV6, sequence (P41212 whole entry): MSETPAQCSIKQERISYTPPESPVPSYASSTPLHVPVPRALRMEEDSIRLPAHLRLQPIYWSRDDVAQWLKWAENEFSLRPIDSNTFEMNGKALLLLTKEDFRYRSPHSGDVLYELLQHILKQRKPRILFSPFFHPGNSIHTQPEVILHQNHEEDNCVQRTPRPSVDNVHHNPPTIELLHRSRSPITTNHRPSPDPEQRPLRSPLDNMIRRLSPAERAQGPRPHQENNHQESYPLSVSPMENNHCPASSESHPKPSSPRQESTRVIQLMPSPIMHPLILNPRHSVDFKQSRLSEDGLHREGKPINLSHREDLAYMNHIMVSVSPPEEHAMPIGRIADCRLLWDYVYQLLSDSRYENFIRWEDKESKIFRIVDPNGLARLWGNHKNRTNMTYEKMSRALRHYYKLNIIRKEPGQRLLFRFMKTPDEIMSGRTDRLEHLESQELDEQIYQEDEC

TAGCCT: the binding signal in the test with FEV was 1.26 fold enrichment (6-mer frequency, TF over GST control); in the test with ETV5 it was 1.22 fold enrichment (6-mer frequency, TF over GST control); with HSF1, 1.43 fold enrichment (6-mer frequency, TF over GST control); with SPIC, 1.17 fold enrichment (6-mer frequency, TF over GST control); with ELF4, 1.24 fold enrichment (6-mer frequency, TF over GST control); in the test with ELK4, 1.18 fold enrichment (6-mer frequency, TF over GST control). Further, the binding signal with ETV2 is 1.22 fold enrichment (6-mer frequency, TF over GST control); with ELF3, 1.27 fold enrichment (6-mer frequency, TF over GST control); in the test with CRX, 1.53 fold enrichment (6-mer frequency, TF over GST control); with ETV1 it was 1.26 fold enrichment (6-mer frequency, TF over GST control); with ERF it was 1.28 fold enrichment (6-mer frequency, TF over GST control); with ETV3L, 1.31 fold enrichment (6-mer frequency, TF over GST control). For the same sequence, the binding signal was 1.25 fold enrichment (6-mer frequency, TF over GST control) with ETS2; 1.07 fold enrichment (6-mer frequency, TF over GST control) in the test with SPDEF; 1.2 fold enrichment (6-mer frequency, TF over GST control) with ETV7; 1.17 fold enrichment (6-mer frequency, TF over GST control) with ELF5; 1.32 fold enrichment (6-mer frequency, TF over GST control) with ETV3; 1.04 fold enrichment (6-mer frequency, TF over GST control) with ETV6.

The values above are taken from paper PMC7862700, “An all-to-all approach to the identification of sequence-specific readers for epigenetic DNA modifications on cytosine”.
